Bioassay records (PubChem)
Lassa entry inh – Lassa virus entry inhibition; Lassa virus pseudotype entry inhibition, cell reporter; Potency, µM (top dose mostly 37.9 µM), without a hit: top-dose activity change, negative = inhibition, usual class: inhibitors; actives 1.2% (n = 300,000); AID 540256; calls by dose curve; tested in HEK293 cells; also: potency is read from the fitted curve at half-maximal effect; % is scaled to controls: 0 for no effect and ±100 for the full control effect; nearly all actives have a fitted effect of over 50% in size
Shiga inhibitor – blocks Shiga toxin action in Vero cells. inhibition, % at 38.7 µM. Vero cells, Shiga toxin protein synthesis inhibition reporter. actives 9.2% (n = 290,000); in the data active = inhibition mostly above about 28%, no sharp cut-off; inactive = mostly below about 43%; also: 0% is about no effect
Vaccinia Venus – inhibitors of vaccinia virus (Venus reporter); Vaccinia virus Venus reporter expression, fluorescence; Potency, µM (titrated, usually from 36.5 µM), without a hit: top-dose activity change, negative = inhibition, usual class: inhibitors; actives 0.46% (n = 330,000); AID 720580; calls by dose curve; tested in A549 cells; also: potency is read from the fitted curve at half-maximal effect; % is scaled to controls: 0 for no effect and ±100 for the full control effect; nearly all actives have a fitted effect of over 30% in size
VACV mCherry inh – inhibitors of vaccinia virus infection (mCherry reporter signal); Vaccinia virus mCherry reporter infection, fluorescence; Potency, µM (series often up to 36.5 µM), without a hit: at the top dose activity change, negative = inhibition, hits mostly inhibitors; actives 0.63% (n = 310,000); AID 720579; calls by dose curve; tested in A549 cells; also: potency is read from the fitted curve at half-maximal effect; % is scaled to controls: 0 for no effect and ±100 for the full control effect; nearly all actives have a fitted effect of over 35% in size
Cycloheximide cs – affects cycloheximide protein synthesis inhibition readout, counter-screen; cell reporter, cycloheximide protein synthesis inhibition counterscreen; actives 12% (n = 300,000); max response, %; in the data active = max response mostly above about 13%, no sharp cut-off; inactive = mostly below about 14%; also: read at 38.3 µM for the half of the compounds with a filed dose; 0% is about no effect
MARV entry inh – Marburg virus entry inhibition; Potency, µM (series often up to 37.8 µM), for the others: top-dose activity change, negative = inhibition, most hits filed as inhibitors; Marburg virus pseudotyped entry inhibition, cell reporter; actives 1.8% (n = 300,000); AID 540276; calls by dose curve; tested in HEK293 cells; also: potency is read from the fitted curve at half-maximal effect; % is scaled to controls: 0 for no effect and ±100 for the full control effect
* hit, by the source's call; i = inactive; ? = inconclusive; · = not tested or not shown; [ ] = remark or other dose. This is one part of a sample in which hits are shown more often than they occur.

SMILES | Lassa entry inh | Shiga inhibitor | Vaccinia Venus | VACV mCherry inh | Cycloheximide cs | MARV entry inh
COc1ccc([C@H]2C[C@H](O)C[C@@H](CCn3cc(-c4ccccc4)nn3)O2)cc1 | · | · | -4% | 0% | · | ·
CCc1ccc(N2CC(c3nc4ccccc4n3Cc3ccccc3C)CC2=O)cc1 (configuration not stated) | -3%[46.1 µM] | · | -17% | -17% | · | ?
O=C(O)CNC(=O)/C(=C\c1ccc2c(c1)OCO2)NC(=O)c1ccc(Br)cc1 | -7%[46.1 µM] | -18 | -14% | -20% | -2 | 20%[46.1 µM]
C/C(=N\NC(=O)c1ccc(C)cc1C)c1ccc2c(c1)Nc1ccccc1S2 | ? | 40* | ? | ? | 30* | -30%
COc1ccccc1NC(=O)Cn1c(=O)n(C)c(=O)c2sc3c(c21)COC(C)(C)C3 | · | 2 | · | · | 10 | ·
O=C(O)CCCC1(C(=O)O)CCCC1 | 0%[46.1 µM] | · | 4% | -5% | · | ?
O=C(C1CCN(S(=O)(=O)c2ccc(Br)s2)CC1)N1CCN(c2cccc(C(F)(F)F)c2)CC1 | 8.9µM* | · | -27% | ? | · | ?
